In PubChem BioAssay AID687022 (Broad Institute, 2013):
In all, about 1,000 compounds went through this assay and about 360 (36%) were called active.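 The calls were made as follows: active = Fitted curve of melting temperature shift crosses the 1.0 threshold at or below the sample's highest valid tested concentration; inconclusive = Flat fit with activity 30 to 70, or invalid fit; inactive = Opposite direction, flat within 30, or no crossing.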 Only a sample is shown.

Target: Fibroblast growth factor 22 (Homo sapiens) (UniProt Q9HCT0)
Assay: binders of human FGF22 protein, dose response, FGF22 synaptogenesis inhibitor project, biophysical, thermal shift, cherry-pick (AID 687022); also: reference of the scale not given here
Details: recombinant FGF22 thermal shift, SYPRO orange melting; series mostly up to 38 µM; Tm shift activity: at the top concentration

Chain of Fibroblast growth factor 22 (Homo sapiens) (Q9HCT0 whole entry, looked up): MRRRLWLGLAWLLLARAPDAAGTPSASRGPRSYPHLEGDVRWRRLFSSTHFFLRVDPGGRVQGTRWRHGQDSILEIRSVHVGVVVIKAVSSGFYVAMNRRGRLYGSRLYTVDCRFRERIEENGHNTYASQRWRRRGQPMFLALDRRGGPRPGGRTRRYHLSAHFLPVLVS

SMILES | Tm shift activity
O=C(N[C@@H]1C=C[C@@H](CC(=O)N2CCCCC2)O[C@@H]1CO)c1cccc(F)c1 | -0.288% [at 42 µM] (inactive)
O=C(c1ccccc1F)N1CC(=O)N2[C@@H](CO)[C@H](c3ccc(-c4ccc(F)cc4)cc3)[C@@H]2C1 | -1.1% [at 42 µM] (inactive)
Cc1ccccc1-c1ccccc1[C@@H]1[C@@H](C#N)N(C(=O)c2ccccc2)[C@H]1CO | -0.262% (inactive)
CCOC(=O)[C@]12CCCC=C1N(Cc1ccccc1)C(=O)[C@H](CC(=O)NCC1CCCCC1)C2 | 0.402% (inactive)
O=C(Nc1ccc2c(c1)OCO2)c1cnn2cccnc12 | -0.154% (inactive)
C[C@H]1CN([C@@H](C)CO)C(=O)c2cc(NC(=O)CCC(F)(F)F)ccc2O[C@H]1CN(C)CC1CC1 | -0.033% [at 10 µM] (inactive)
C[C@H]1CN([C@@H](C)CO)C(=O)c2cc(NS(=O)(=O)c3ccccc3)ccc2O[C@@H]1CN(C)C | -0.047% (inactive)
C[C@H](CO)N1C[C@H](C)[C@H](CN(C)S(=O)(=O)c2ccc(F)cc2)Oc2ccc(NC(=O)c3ccncc3)cc2C1=O | -0.057% (inactive)
COc1cccc(NC(=O)OCCN2CCN(Cc3ccccc3)CCC2=O)c1 | 0.08% (inactive)
O=C(Cn1[nH]c(=O)c2ccccc2c1=O)Nc1cccnc1 | 0.021% (inactive)
COc1ccc(Br)cc1S(=O)(=O)Nc1ncccc1C | -0.096% (inactive)
Cc1cccnc1NC(=O)CCCN1C(=O)c2ccccc2C1=O | 0.14% (inactive)
Cc1ccc(-c2ccc([C@@H]3[C@@H](CO)N4C(=O)CN(C(=O)c5ccc(F)cc5)C[C@H]34)cc2)cc1 | 14.5% (inactive)
Cc1cc(C(=O)O/N=C(\N)c2ccncc2)ccc1[N+](=O)[O-] | -0.188% (inactive)
Cc1ccc(-n2c(O)c(C=NC3CCS(=O)(=O)C3)c3ccccc3c2=O)cc1C (centres undefined) | -0.046% (inactive)
COCC(=O)NC[C@H]1[C@H](c2ccc(C3=CCCC3)cc2)[C@@H](CO)N1C(C)=O | -0.131% [at 42 µM] (inactive)
C[C@H]1CN([C@@H](C)CO)C(=O)c2cc(NC(=O)Cc3ccccc3)ccc2O[C@H]1CN(C)Cc1ccc2c(c1)OCO2 | -0.068% (inactive)
COc1cc(OC)cc(C(=O)Nc2nc3ccc(S(C)(=O)=O)cc3s2)c1 | 0.771% (inactive)
Cc1ccc(S(=O)(=O)Nc2ccc3c(c2)C(=O)N([C@@H](C)CO)C[C@@H](C)[C@@H](CN(C)C)O3)cc1 | -0.078% (inactive)
C[C@@H]1CN([C@H](C)CO)S(=O)(=O)c2ccc(C#CC3CC3)cc2O[C@H]1CN(C)C(=O)c1ccncc1 | -0.481% (inactive)
CC(C)(CNCc1ccccc1)NS(=O)(=O)c1ccc(Cl)cc1 | -0.043% (inactive)

SMILES | Tm shift activity
CCCCNC(=O)c1onc(CSc2ccc(C(C)C)cc2)c1C(=O)O | 0.765% [at 5 µM] (inactive)
Cc1noc(C)c1S(=O)(=O)N(C)C[C@H]1Oc2ccc(NS(=O)(=O)c3cccs3)cc2C(=O)N([C@@H](C)CO)C[C@H]1C | -0.774% (inactive)
COc1ccc(Nc2nnc(-c3ccncc3)s2)cc1Cl | 0.068% (inactive)
CO[C@H](CN(C)S(=O)(=O)c1cccc(Cl)c1)[C@H](C)CN([C@@H](C)CO)S(=O)(=O)c1cccc(Cl)c1 | 0.223% [at 42 µM] (inactive)
C[C@@H]1CN([C@@H](C)CO)C(=O)c2cccc(NC(=O)C3CC3)c2O[C@H]1CN(C)Cc1ccncc1 | 0.078% (inactive)
O=C(C[C@@H]1C=C[C@H](NC(=O)Nc2cc(F)ccc2F)[C@H](CO)O1)Nc1ccc(-c2ccccc2)cc1 | 0.09% (inactive)
CCC(=O)N(NC1=NS(=O)(=O)c2ccccc21)S(=O)(=O)c1ccc(C)cc1 | -0.105% (inactive)
CC(C)(C)NC(=O)CN(C(=O)CNS(=O)(=O)c1ccc(Cl)cc1)c1ccc2c(c1)OCCO2 | -0.101% (inactive)
O=[N+]([O-])c1cccc(S(=O)(=O)Nc2ccc(S(=O)(=O)Nc3nccs3)cc2)c1 | -0.075% (inactive)
O=[N+]([O-])c1ccc(Cl)c(S(=O)(=O)Nc2ccc(S(=O)(=O)N3CCOCC3)cc2)c1 | -0.245% (inactive)
CC(=O)c1ccc(NS(=O)(=O)c2ccc(N)cc2)cc1 | -0.172% (inactive)
CC(=O)c1sc(NC(=O)c2cc(=O)c3ccccc3o2)nc1C | 0.254% (inactive)
CCOc1ccc(N(CC(=O)NCCSc2ccccn2)S(=O)(=O)c2ccc(Cl)cc2)cc1 | -0.149% (inactive)
N#C[C@@H]1[C@H](c2ccc(-c3cccnc3)cc2)[C@H](CO)N1C(=O)Nc1ccc(F)cc1 | -0.106% [at 42 µM] (inactive)
CC(C)C#Cc1cnc2c(c1)C(=O)N([C@H](C)CO)C[C@H](C)[C@H](CN(C)C(=O)c1cnccn1)O2 | -0.112% [at 42 µM] (inactive)
Cc1noc(C)c1NC(=O)Nc1ccc2c(c1)CC(=O)N([C@@H](C)CO)C[C@H](C)[C@@H](CN(C)Cc1ccc3c(c1)OCO3)O2 | -0.148% (inactive)
CC(C)NC(=O)Nc1ccc2c(c1)C(=O)N([C@H](C)CO)C[C@H](C)[C@@H](CN(C)C(=O)NC(C)C)O2 | 0.003% (inactive)
COc1cccc(NC(=O)N2C[C@H](O)COC[C@@H]3O[C@@H](CC(=O)NC4CCC4)CC[C@H]32)c1 | -0.128% (inactive)
COc1ccc(CCNS(=O)(=O)CCNC(=O)c2ccc3c(c2)OCO3)cc1 | -0.261% (inactive)
CSc1ccc(C(=O)NCC2CCN(C(=O)C(=O)c3cc4ccccc4o3)CC2)cc1 | -1.12% (inactive)
C/C(CC(=O)Nc1cccc(Cl)c1Cl)=N\NC(=O)C(=O)NC1CCCCC1 | 0.278% (inactive)

SMILES | Tm shift activity
O=C(CC1CC1)N1CC2(C1)[C@H](c1ccccc1)[C@H](CO)N2C(=O)c1cnccn1 | -0.016% [at 42 µM] (inactive)
COCC(=O)Nc1ccc2c(c1)OC[C@@H](C)N(C)C[C@H](C)[C@@H](OC)CN(C)C2=O | 0.133% (inactive)
Cc1ccc(N(C(=O)c2csnn2)C(C(=O)NC2CCCC2)c2ccccn2)c(C)c1 (centres undefined) | 0.564% (inactive)
O=C(C1CCCC1)N1CC2(C1)[C@H](c1ccccc1)[C@@H](CO)N2CC1CC1 | -0.131% [at 42 µM] (inactive)
C[C@H]1CN([C@@H](C)CO)C(=O)c2cc(C3=CCCC3)cnc2O[C@H]1CN(C)C(=O)CN(C)C | 0.046% (inactive)
Cc1cc(C(=O)Nc2cccc3c2O[C@@H](CN(C)C(=O)NC2CCCCC2)[C@@H](C)CN([C@H](C)CO)C3=O)n(C)n1 | -0.109% (inactive)
Nc1n[nH]c(=S)n1/N=C1/C(=O)Nc2ccccc21 | -1.04% [at 19.5 µM] (inactive)
O=C(COC(=O)CCCOc1ccc(Cl)cc1Cl)NCc1ccccc1 | -0.091% (inactive)
Cc1ccc(NC(=O)COC(=O)Cn2cnc3c2c(=O)n(C)c(=O)n3C)cc1F | -1.53% (inactive)
O=C(NCC[C@@H]1CC[C@@H](NS(=O)(=O)c2ccccc2)[C@@H](CO)O1)c1ccc2c(c1)OCO2 | -1.36% [at 42 µM] (inactive)
COCC(=O)N(C)C[C@@H]1Oc2cc(C#C[C@H](C)O)ccc2S(=O)(=O)N([C@@H](C)CO)C[C@H]1C | -0.017% [at 42 µM] (inactive)
CC(C)(CNS(=O)(=O)c1ccc2c(c1)OCCO2)N1CCOCC1 | -0.045% (inactive)
Cn1c(=O)[nH]c(=O)c2c1nc(SCC(O)CO)n2CCCc1ccccc1 (centres undefined) | -0.205% (inactive)
Cc1[nH]c2ccccc2c1C(=O)C(=O)NCCOc1ccccc1 | 0.288% (inactive)
O=[N+]([O-])c1ccc(/C=N/Nc2ccc3ccccc3c2)o1 | -0.355% (inactive)
CCOC(=O)[C@@H]1[C@H]2COc3cc(OC)ccc3[C@H]2N2C(=O)N(c3ccc(C)cc3)C(=O)[C@]12C | -0.261% (inactive)
C[C@H](CO)N1C[C@H](C)[C@@H](CN(C)C(=O)Nc2cccc3ccccc23)Oc2c(NS(C)(=O)=O)cccc2C1=O | -0.1% [at 42 µM] (inactive)
C[C@H]1CN([C@@H](C)CO)C(=O)c2cc(NC(=O)c3ccncc3)ccc2O[C@@H]1CN(C)S(=O)(=O)c1cn(C)cn1 | 0.122% (inactive)
C[C@H]1CN([C@@H](C)CO)C(=O)c2cc(NS(=O)(=O)c3ccccc3)ccc2O[C@@H]1CN(C)Cc1ccc(C(=O)O)cc1 | -0.154% (inactive)
CCCCn1cnc2c(SCc3cccc(F)c3)nc(N)nc21 | -0.433% (inactive)
O=C(COc1ccccc1)NCC(=O)NC1CCCCC1 | 0.061% (inactive)

SMILES | Tm shift activity
O=C(C[C@@H]1CC[C@@H](NC(=O)Nc2cc(F)ccc2F)[C@H](CO)O1)NCCCN1CCOCC1 | 0.042% [at 42 µM] (inactive)
CCOC(=O)Cn1c2ccccc2n2nc(CCC(=O)O)c(=O)nc12 | -0.267% (inactive)
COCC(=O)N1C[C@@H]2[C@H](c3ccccc31)[C@H](CO)N2C(=O)c1ccccc1F | 0.006% [at 42 µM] (inactive)
COc1ccccc1S(=O)(=O)N(C)C[C@@H]1Oc2cc(C#CCC(C)C)ccc2S(=O)(=O)N([C@@H](C)CO)C[C@H]1C | 0.178% [at 42 µM] (inactive)
O=C(C[C@H]1C[C@@H]2c3cc(NC(=O)NC4CCCC4)ccc3O[C@@H]2[C@H](CO)O1)NCc1ccc2c(c1)OCO2 | -0.035% (inactive)
CCCNC(=O)COCc1cc(-c2ccc3c(c2)OCO3)on1 | 0.027% (inactive)
O=C(COC(=O)CSc1ccc([N+](=O)[O-])cc1)NCCC1=CCCCC1 | -0.227% (inactive)
O=C(NCC[C@@H]1CC[C@H](NC(=O)C2CCOCC2)[C@H](CO)O1)Nc1ccc(Cl)cc1 | 0.002% [at 42 µM] (inactive)
CC(=O)Nc1ccc(C(=O)N/N=C/c2cc(Br)cc(Br)c2O)cc1 | 0.474% (inactive)
COc1ccc(/C=N/NC(=O)c2cccc([N+](=O)[O-])c2)cc1OC | 0.04% (inactive)
COc1ccc(NS(=O)(=O)c2cccc(C(=O)NN=Cc3ccc(OC)c(O)c3)c2)cc1 | -0.26% (inactive)
O=C(N/N=C/c1c[nH]c2ccccc12)c1ccc2c(c1)OCCO2 | -0.175% (inactive)
Cc1nn(-c2ccccc2)c(Cl)c1/C=N/NC(=O)c1cccnc1 | -0.238% (inactive)
Cc1c(/C=N\NC(=O)c2cccc(F)c2)cnn1C | -0.081% (inactive)
CC1CC(CC(=O)NC(=S)Nc2ccccc2Cl)C(=O)O1 (centres undefined) | -0.235% (inactive)
CNC[C@H]1Oc2ccc(NC(=O)Cc3cn(C)c4ccccc34)cc2C(=O)N([C@H](C)CO)C[C@H]1C | -0.055% [at 42 µM] (inactive)
COc1ccc(S(=O)(=O)N(C)C[C@@H]2Oc3ccc(NC(=O)Nc4ccccc4)cc3CC(=O)N([C@H](C)CO)C[C@@H]2C)cc1 | -0.087% [at 42 µM] (inactive)
CC(=O)Oc1ccc(C(=O)Nc2ccccc2C(=O)N2CCCCC2)cc1 | -0.094% (inactive)
COc1ccccc1C(=O)NNC(=O)c1ccc(NC(=O)c2ccccc2)cc1 | 0.273% (inactive)
CCCN(C)C[C@H]1Oc2cc(C#Cc3cccnc3)ccc2S(=O)(=O)N([C@H](C)CO)C[C@@H]1C | 0.518% (inactive)
C[C@@H]1CN([C@@H](C)CO)C(=O)c2cccc(NC(=O)c3ccc(-c4nccs4)cc3)c2O[C@@H]1CN(C)C | 0.253% (inactive)
